Records with an inconclusive call do not appear. Activity calls are given as the source filed them. Calls come from the whole dose curve; as a rule, active = well fitted cell-killing curve with a large enough effect; inconclusive = small, poorly fitted or top-dose-only effect, or effect the other way; inactive = no such curve, though single readings can be large or run the other way.
Test system: Tov-21-G
Experiment: Confirmatory qHTS for gynecologic anti-cancer compounds from libraries of approved drugs and bioactive compounds; note: nearly all actives have a fitted effect of over 55% in size
Details: gynecologic cancer cell panel viability, ATPlite luminescence, 48 h; series mostly up to 57.7 µM
Summary of the method: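 IC50 values derive from an ATPlite ATP-content luminescence assay following 48 h treatment at 37 C. Each compound ran as an 11-concentration, threefold series (57.5 uM to 0.977 nM); HEK 293T served as control line for selectivity index.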
Potency is the fitted concentration of half-maximal effect.

CN(C)CCC(CSc1ccccc1)Nc1ccc(S(=O)(=O)NC(=O)c2ccc(N3CCN(Cc4ccccc4-c4ccc(Cl)cc4)CC3)cc2)cc1[N+](=O)[O-] (stereo not given)
Potency: 13.7 µM (active)

COC(C)(C)CCn1nc(Nc2c(C)cccc2C)c2cnc(Nc3ccc(OCCN4CCCC4)c(F)c3)nc21
Potency: 1.37 µM (active)

OCCNC1CCCc2c1[nH]c1ccc(-c3ccccc3)cc21 (stereo not given)
Potency: 27.3 µM (active)

CCCCc1oc2ccccc2c1C(=O)c1cc(I)c(OCCN(CC)CC)c(I)c1
Potency: 56.2 µM (active)

Cc1c(NC(=O)OCC2COCCN2)cn2ncnc(Nc3ccc4c(cnn4Cc4cccc(F)c4)c3)c12 (stereo not given)
Potency: 3.06 µM (active)

O=C1N(c2ccccc2)c2ccccc2C1(Cc1ccncc1)Cc1ccncc1
Potency: inactive

CC(=O)c1cnc2ccc(-c3cc(Cl)c(O)c(Cl)c3)nc2c1NC1CCC(CN(C)C)CC1 (stereo not given)
Potency: 0.559 µM (active)

CCN1CCN(Cc2ccc(Nc3ncc(F)c(-c4cc(F)c5nc(C)n(C(C)C)c5c4)n3)nc2)CC1
Potency: 2.73 µM (active)

CC(C)Nc1cc(-c2c[nH]c(C(=O)N[C@H](CO)c3cccc(Cl)c3)c2)c(Cl)cn1
Potency: 24.3 µM (active)

COc1cc(F)c(F)c(Nc2ccc(I)cc2F)c1NS(=O)(=O)C1(CC(O)CO)CC1 (stereo not given)
Potency: 13.7 µM (active)

COc1ccc(OC)c(-c2nnc3ccc(-c4ccc(OC)c(O[C@@H]5CCOC5)c4)nn23)c1
Potency: inactive

Nc1nc(Cl)nc2c1ncn2C1OC(CO)C(O)C1F (stereo not given)
Potency: 3.43 µM (active)

COc1ccc(-c2ccc3c(N4CCOCC4C)nc(N4CCOCC4C)nc3n2)cc1CO (stereo not given)
Potency: inactive

C[C@]12CCC(=O)C=C1CC[C@@H]1[C@@H]2[C@@H](O)C[C@@]2(C)[C@H]1CC[C@]2(O)C(=O)CO
Potency: inactive

COc1ccccc1N1CCN(CC(O)COc2cccc3ccccc23)CC1 (stereo not given)
Potency: inactive

NC(=O)Nc1cc(-c2cccc(F)c2)sc1C(=O)NC1CCCNC1 (stereo not given)
Potency: 3.43 µM (active)

CC[C@]1(O)C[C@H]2CN(CCc3c([nH]c4ccccc34)[C@@](C(=O)OC)(c3cc4c(cc3OC)N(C=O)[C@H]3[C@@](O)(C(=O)OC)[C@H](OC(C)=O)[C@]5(CC)C=CCN6CC[C@]43[C@@H]65)C2)C1
Potency: 0.611 µM (active)

Nc1ccn([C@@H]2O[C@H](CO)[C@@H](O)C2(F)F)c(=O)n1
Potency: 6.11 µM (active)

Cc1ccc(C(=O)Nc2cccc(C(F)(F)F)c2)cc1-c1ccc2nc(NCCN3CCOCC3)ncc2c1
Potency: 4.85 µM (active)

Cc1cnc(Nc2ccc(OCCN3CCCC3)cc2)nc1Nc1cccc(S(=O)(=O)NC(C)(C)C)c1
Potency: 1.72 µM (active)

From PubChem BioAssay AID1345085 (National Center for Advancing Translational Sciences (NCATS), 2018)
